From PubChem
An excerpt weighted towards active compounds, which were near 22% of everything screened.
CYP2C19 inh – blockers of cytochrome P450 2C19 activity – biochemical, luminescence, ADME assay, primary screen. P33261. CYP2C19 Supersomes, luciferin-H EGE luminescence, 30 min. inhibition, % at 5 µM. actives 21% (n = 96,000). AID 778, 2007;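 active = CYP2C19 inhibition above a set limit at 5 µM in the primary screen, cut at about 50% in these data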
CYP2C9 act – human CYP2C9 activators, primary screen, biochemical, luminescence; Cytochrome P450 2C9 (Homo sapiens), P11712; recombinant CYP2C9, luciferin-H conversion; stronger effect = higher value; factor 1 = untreated enzyme, 0 = blocked; activation factor at 5 µM; actives 1.4% (n = 96,000); AID 1024, 2008;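 active = activation factor of 2 or more for CYP2C9 at a 5 µM dose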
Target sequence (P11712 whole entry, looked up): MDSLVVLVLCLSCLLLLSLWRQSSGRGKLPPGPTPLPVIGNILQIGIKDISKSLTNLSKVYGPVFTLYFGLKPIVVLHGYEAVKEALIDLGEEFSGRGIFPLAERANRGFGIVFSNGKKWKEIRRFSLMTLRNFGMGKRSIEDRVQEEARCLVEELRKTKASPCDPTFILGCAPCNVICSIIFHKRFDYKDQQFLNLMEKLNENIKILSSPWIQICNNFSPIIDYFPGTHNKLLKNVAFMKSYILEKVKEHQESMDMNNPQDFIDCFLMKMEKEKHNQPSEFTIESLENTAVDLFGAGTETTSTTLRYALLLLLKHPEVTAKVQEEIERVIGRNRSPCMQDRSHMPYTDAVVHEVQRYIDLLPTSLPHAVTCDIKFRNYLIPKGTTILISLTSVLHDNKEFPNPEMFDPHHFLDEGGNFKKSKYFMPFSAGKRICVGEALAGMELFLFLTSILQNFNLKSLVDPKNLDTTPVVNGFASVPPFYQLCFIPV
Measles CPE – compounds protecting cells from measles virus cytopathic effect, primary screen, measles RdRp inhibitor project, single point, MLSMR library, absorbance. Measles virus-infected cells, CPE protection. protection (pct of control), % at 4 µM. actives 1.5% (n = 140,000); in the data active = protection mostly above about 24%, no sharp cut-off; inactive = mostly below about 26%
CYP2C19 act – human CYP2C19 activators, primary screen, biochemical, luminescence; activation factor at 5 µM; Cytochrome P450 2C19 (Homo sapiens), P33261; 96,000 tested, under 10 active; recombinant CYP2C19, luciferin-H EGE luminescence; stronger effect = higher value; 0 = fully inhibited enzyme, 1 = untreated enzyme;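 active = activation factor of at least 2 at 5 µM in the primary screen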
CYP2C9 inhib – blockers of cytochrome P450 2C9 activity – biochemical, luminescence, ADME assay, primary screen; actives 20% (n = 96,000); P11712; CYP2C9 Supersomes, luciferin-H conversion; inhibition, % at 5 µM;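 active = blocking of liver enzyme CYP2C9 beyond about 50% at 5 µM, limit read from the data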
Large screens that a line does not name were inactive.

COC(=O)c1c(S(=O)(=O)NCc2ccccc2)sc(C(=O)O)c1C	CYP2C9 inhib 62
CCCN(CCC)C(=O)c1cc(-c2ccc3c(c2)OCO3)nc2ccccc12	CYP2C19 inh 97.0, CYP2C9 inhib 100.3
COCCNC(=O)Cc1cn(C)c2ccccc12	none
O=C(Nc1ccc2c(c1)OCO2)c1cccs1	none
Cc1cc2oc(C(=O)NCc3ccc4c(c3)OCO4)c(C)c2cc1C	CYP2C9 inhib 55
O=C(O)CCc1c(C(=O)O)[nH]c2ccccc12	CYP2C9 inhib 53.8
O=C(O)CCCn1c(=O)[nH]c2ccccc2c1=O	none
CCOC(=O)c1[nH]c(C)c(CN(Cc2ccco2)C(=O)C(F)(F)F)c1C	none
C/C(NCc1ccccc1)=C(\C#N)C(=O)NCc1ccccc1	none
CCOC(=O)C(NC(=O)c1ccccc1Cl)(Nc1ccc(C)c(C)c1)C(F)(F)F (stereo not drawn)	none (no result: CYP2C19 inh, CYP2C9 act, CYP2C19 act, CYP2C9 inhib)
O=C(Nc1ccccc1Oc1ccccc1)C1CC1	CYP2C19 inh 70
O=C(CSc1ncn[nH]1)c1ccc2c(c1)OCO2	none
CCN(CC)c1ccc2cc(NC(=O)CCC(=O)O)c(=O)oc2c1	none
C=CCSC1=C(C#N)C(c2ccccc2OCC)CC(=O)N1 (stereo not drawn)	CYP2C19 inh 93, CYP2C9 inhib 71
C/C(=N\NS(=O)(=O)c1ccc(Cl)c([N+](=O)[O-])c1)c1cc2ccccc2o1	CYP2C19 inh 97, CYP2C9 inhib 100
COC(=O)CCN(C1CCCCC1)S(=O)(=O)c1ccc(S(=O)(=O)N2CCCCC2)cc1	none
C[C@]1(C(=O)O)Cc2oncc2C[C@@H]1C(=O)O	none (no result: CYP2C19 inh, CYP2C9 act, CYP2C19 act, CYP2C9 inhib)
CCN(CC)c1ccc(NC(=O)c2cc(Cl)ccc2OC)cc1	CYP2C9 act 2.9
O=C(NC12CC3CC(CC(C3)C1)C2)c1ccc(-c2cccc(Cl)c2)o1	none (no result: CYP2C19 inh, CYP2C9 act, CYP2C19 act, CYP2C9 inhib)
COc1ccc2[nH]c(=O)c(CN(C)C(=O)c3ccncc3)cc2c1	CYP2C19 inh 92, CYP2C9 inhib 60
CCN(c1ccccc1)S(=O)(=O)c1ccc(OCc2c(C)noc2C)cc1	CYP2C19 inh 72, CYP2C9 inhib 86
CCc1nccn1C(=O)c1cnn2c(C(F)F)cc(-c3ccccc3)nc12	none
COc1nc2ccc(C)cc2cc1-c1noc(-c2cccnc2)n1	none
CCCOC(=O)c1cccc(NC(=O)C(C)(C)C)c1	CYP2C19 inh 79, CYP2C9 inhib 59
Cc1cccc(C)c1NC(=O)CSc1nnc([C@H](C)NC(=O)OC(C)(C)C)o1	none
CCOC(=O)CSCC(=O)Nc1ccc(S(=O)(=O)N2CCCCC2)cc1	CYP2C19 inh 77, CYP2C9 inhib 88
COC(=O)Sc1nc(N2CCOCC2)c2c(c1C#N)CC(C)(C)OC2	CYP2C19 inh 62, CYP2C9 inhib 83
Cc1noc(C)c1COc1ccc(C(=O)OCC(=O)NC23CC4CC(CC(C4)C2)C3)cc1	none
Cn1cccc1C(=O)OCc1cc(Cl)cc2c1OCOC2	CYP2C9 act 2.2
COCCNC(=O)c1cc(-c2ccccc2OC)on1	CYP2C9 act 2.6
Cc1nnc(SCC(=O)Nc2ccc(Oc3ccccc3)cc2)n1N	none
Cc1ccc(SCc2ccc(C(=O)Nc3cccc([N+](=O)[O-])c3C)cc2)cc1	none
COc1ccc(N2C(=O)C3CCCN3C2c2cccc(OC)c2OC)cc1 (stereo not drawn)	none
CC1CCCCC1NC(=O)C1CC=CCC1C(=O)O (stereo not drawn)	none (no result: CYP2C19 inh, CYP2C9 act, CYP2C19 act, CYP2C9 inhib)
Cc1cc(/C=N/n2cnnc2)c(C)n1-c1cc(Cl)ccc1Cl	CYP2C19 inh 100, CYP2C9 inhib 79
O=C1CC(c2ccc(F)cc2)SC(N(c2ccccc2)c2ccccc2)=N1 (stereo not drawn)	none (no result: CYP2C19 inh, CYP2C9 act, CYP2C19 act, CYP2C9 inhib)
COc1ccc(S(=O)(=O)N2CCCCCC2)cc1N(C)S(=O)(=O)c1ccc(C)cc1	none (no result: CYP2C19 inh, CYP2C9 act, CYP2C19 act, CYP2C9 inhib)
Cc1cccc(NC(=O)C2CCN(c3nccc(C)n3)CC2)c1	CYP2C19 inh 70.0 (no result: Measles CPE)
O=C(NCc1n[nH]c(=S)n1-c1ccccc1)c1ccco1	none (no result: CYP2C19 inh, CYP2C9 act, CYP2C19 act, CYP2C9 inhib)
COc1cc(C(=O)Nc2nc3ccc(C)cc3s2)ccc1OCc1c(C)noc1C	none
CC1=C(C(=O)OC(C)C)C(C2CC=CCC2)NC(=O)N1 (stereo not drawn)	CYP2C19 inh 65
CCOc1ccc(NC(=O)CCNS(=O)(=O)c2ccc3c(c2)c(=O)n(C)c(=O)n3C)cc1	none
O=C1OCCC1Sc1nc2ccccc2[nH]1 (stereo not drawn)	none
O=C(Nc1cc(Cl)cc(Cl)c1)C1CCC(=O)N1Cc1ccccc1Cl (stereo not drawn)	CYP2C19 inh 96.1, CYP2C9 inhib 90.9
CCOC(=O)c1nnn(-c2nc(OC)nc(N3CCCC3)n2)c1-c1ccccc1	CYP2C19 inh 68, CYP2C9 inhib 53
O=C(N/N=C/c1cccs1)c1c[nH]c2ccccc12	none (no result: CYP2C19 inh, CYP2C9 act, CYP2C19 act, CYP2C9 inhib)
Cc1ccc(C)c(C(=O)COC(=O)c2cc(Cl)nc3ccccc23)c1	none (no result: CYP2C19 inh, CYP2C9 act, CYP2C19 act, CYP2C9 inhib)
CC(=O)c1c(O)cc(=O)n(-c2ccccc2)c1-c1ccc(C)cc1	none
CC1CCCCC1NS(=O)(=O)c1ccc(S(=O)(=O)N2CCCC2)cc1 (stereo not drawn)	CYP2C19 inh 79, CYP2C9 inhib 79
COCCNC(=O)c1cc(Br)ccc1Cl	none
O=C(Nc1ccccc1)ON=C1c2ccccc2-c2ccccc21	CYP2C9 inhib 72
O=C(CSc1nc2ccsc2c(=O)n1NC(=O)c1ccccc1)NCc1ccco1	CYP2C19 inh 60, CYP2C9 inhib 64
Nc1cc(-c2ccccc2)nn1Cc1ccc(Cl)cc1	CYP2C19 inh 93, CYP2C9 inhib 75
COc1ccc(N2C(=O)C(Cl)=C(N3CCCC(C)C3)C2=O)cc1 (stereo not drawn)	CYP2C19 inh 84, CYP2C9 inhib 85
Cc1ccc(C2CC(=O)NC(SCCC(C)C)=C2C#N)cc1 (stereo not drawn)	CYP2C9 inhib 56
CCn1c(COc2cccc(OC)c2)nnc1SCC(=O)Nc1cc(OC)ccc1OC	none
O=C(O)/C(=C\c1ccco1)NC(=O)c1ccccc1	Measles CPE 30 (no result: CYP2C19 inh, CYP2C9 act, CYP2C19 act, CYP2C9 inhib)
Cn1cccc1C(=O)NC(=O)CSc1nnc(C2CC2)n1-c1ccccc1	CYP2C19 inh 55
O=C(NCc1ccc2c(c1)OCO2)c1ccc(-c2ccc(Cl)cc2)o1	CYP2C9 inhib 100
CC(=O)C1=C(C)NC(SCC(N)=O)=C(C#N)C1c1cccs1 (stereo not drawn)	none
COc1ccc2nc(SCC(=O)NCc3ccc4c(c3)OCO4)[nH]c2c1	none (no result: CYP2C19 inh, CYP2C9 act, CYP2C19 act, CYP2C9 inhib)
O=C(Nc1cc(C(F)(F)F)ccc1N1CCOCC1)c1cn2ccccc2n1	CYP2C9 inhib 54.1
Cc1cc(C(=O)OCC(=O)NCCc2ccccc2)c(C)o1	CYP2C19 inh 76, CYP2C9 inhib 88
CCCn1c(=O)c2ccccc2n2c(SCC(=O)c3cc(C)n(CCOC)c3C)nnc12	none (no result: Measles CPE)
Cc1cc(S(=O)(=O)N(Cc2ccc3c(c2)OCO3)CC2CCCO2)ccc1-n1cnnn1 (stereo not drawn)	CYP2C19 inh 95, CYP2C9 inhib 69
O=S(=O)(NCc1cccs1)c1cccc2cccnc12	CYP2C9 act 2.8
